In PubChem BioAssay (NCI):
Values joined by “and” are separate entries in the source; they are usually repeats but may differ in a detail not shown here. Equal values may be shown once. About 83,000 compounds went through this panel and 20% of them were active in at least one assay; those are over-represented in the sample as a whole.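 Cells were grown in 96-well plates and exposed to the test compound at a single concentration for 48 hours; results are reported as percent growth, with values below 10 considered active.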 Unmarked numbers belong to inactive results. Active and inactive are the calls of the source.

How the values were obtained:
Test in all cases: NCI-60 one-dose screen, 48 h (100 = growth as untreated, 0 = no growth, -100 = all killed)
Conditions in all cases: 10 µM unless noted
[1] = test system: HCT-15 colon
[2] = test system: HT29 colon
[3] = test system: SNB-75 CNS
[4] = test system: SNB-19 CNS
[5] = test system: U251 CNS
[6] = test system: PC-3 prostate
[7] = test system: SK-MEL-5 melanoma
[8] = test system: UACC-62 melanoma
[9] = test system: LOX IMVI melanoma
[10] = test system: SK-MEL-28 melanoma

| Structure (SMILES) | growth [1] | growth [2] | growth [3] | growth [4] | growth [5] | growth [6] | growth [7] | growth [8] | growth [9] | growth [10] |
| --- | --- | --- | --- | --- | --- | --- | --- | --- | --- | --- |
| COc1cc2ncnc(Nc3ccc(F)c(Cl)c3)c2cc1OCC(=O)N1CCCCC1 | 86.1% | 77.1% | 87.7% | 91.8% | 96.9% | 84.6% | 90.4% | 91.7% | 87.4% | 99.2% |
| OCCN1CCN(c2cc(-c3cccc(OC(F)(F)F)c3)nc3ccc(N4CCCC4)cc23)CC1 | 10.9% | 5.34% (active) | 53.5% | 74.1% | 29.3% | 25.9% | 46.7% | 59.6% | 9.02% (active) | 71.1% |
| N#Cc1ccccc1-c1ccc(Cn2c(-c3cscn3)nc3c(Cl)cccc32)cc1 | 77.9% | 71% | 78% | 88.5% | 79.1% | 54.4% | 55.3% | 75% | 65.7% | 105% |
| N=C(N)SCc1c2ccccc2c(CSC(=N)N)c2ccccc12 | 93.9% | 65.9% | 89.5% | 111% | 61.1% | 61.8% | 68.9% | 72.9% | 55.7% | 99% |
| CCCCCCCC/C=C\CCCCCCCCOc1ccccc1CC(=O)NCC[N+]1(C)CCOCC1 | 92.5% | 44.9% | 47.7% | 32.8% | 12.3% | 21.7% | 89.3% | 68% | 71.8% | 93.8% |
| COc1cc(C=O)ccc1Oc1ccc([N+](=O)[O-])cc1[N+](=O)[O-] | 108% | 108% | 93.1% | 90.3% | 93.2% | 94.4% | 98.6% | 82.3% | 82% | 107% |
| COc1nc2ccc(C)cc2cc1/C=[N+](\[O-])c1ccccc1 | 77.2% | 95.1% | 79.5% | 86.6% | 95.4% | 68.2% | 96.2% | 76.6% | 77.8% | 97.6% |
| COc1cc(/C=C/C(=O)c2ccc(NC(=O)CSc3nnc(-c4cc(-c5ccccc5)nc5ccccc45)n3-c3ccccc3)cc2)cc(OC)c1OC | 65.9% | 54.7% | 104% | 95.1% | 94% | 81.6% | 87% | 71.9% | 89.4% | 101% |
| Cn1ccnc1CN1CCSC(C(=O)Nc2ccccc2)C1 (stereo not given) | 95.4% | 95.1% | 79.5% | 93% | 93.1% | 92.3% | 95.4% | 87.7% | 98.7% | 100% |
| CCOC(=O)c1ccc(Nc2ncnc3c2cnn3-c2cccc(F)c2)cc1 | 102% | 103% | 82.1% | 96.9% | 98% | 97.3% | 101% | 92.6% | 93.2% | 110% |
| CC(=O)Nc1c(I)c(NC(C)=O)c(I)c(C(=O)O)c1I | 98.5% and 131% | 108% and 118% | 82% and 124% | 107% | 102% and 106% | 88.2% and 101% | 103% and 105% | 105% and 119% | 95.8% and 111% | 115% and 108% |
| O=C(CC1(O)C(=O)Nc2ccc(Br)cc21)c1ccc(Cl)cc1 (stereo not given) | 109% | 97.8% | 81.8% | 107% | 94.6% | 81.6% | 96.8% | 98.1% | 99.3% | 120% |
| C=C[C@]1(C)C=C2CC[C@@H]3C(C)(C)C(=O)CC[C@@]3(C)[C@@H]2CC1 | 106% | 102% | 90.5% | 108% | 98.5% | 98.8% | 109% | 97.9% | 99.5% | 113% |
| C[N+]1=C(/C=C\C=C\c2ccccc2)C(C)(C)c2ccccc21 | 14.2% | 12.3% | 81.8% | 27.4% | 14% | 30.7% | -39.7% (active) | -16.1% (active) | 12.6% | -35.5% (active) |
| O=C(Cn1cc(CN2CCN(c3ccnc4cc(Cl)ccc34)CC2)nn1)Nc1cccc([N+](=O)[O-])c1 | 102% | 101% | 83.4% | 90.3% | 81.6% | 58.5% | 70.1% | 70.8% | 85.1% | 104% |
| Nn1c(-c2ccc(Cl)cc2)nc2c(-c3ccc(Cl)cc3)nc3ccc(Cl)cc3c2c1=O | 58.2% | 7.88% (active) | -51.4% (active) | 28.2% | -63.5% (active) | 36.6% | 52.5% | 30.3% | 20.2% | -67.2% (active) |
| Nc1ccccc1SC(CC(=O)c1ccccc1)c1ccc([N+](=O)[O-])cc1 (stereo not given) | 87.7% and 59% | 19.7% and 39.1% | 84.6% and 80.8% | 93.2% and 101% | 62.6% and 57.4% | 70.9% and 59.6% | 105% | 90.9% and 84.5% | 41.7% and 45.5% | 94.4% and 99.6% |
| COc1ccc(-c2cc(-c3cccc(Cl)c3)c(C#N)c(=O)[nH]2)c(OC)c1 | 97.7% | 118% | 72.7% | 94.2% | 96.4% | 92.3% | 94.2% | 90.7% | 101% | 92.2% |
| COc1ccccc1/C=C1\COc2ccc(O)c(O)c2C1=O | -13.3% (active) | 57.5% | 11.6% | 43.7% | 15.3% | 33.1% | 41.6% | 14.8% | -30.1% (active) | 47.9% |
| Cc1ccc(C(=O)Nc2nc3c(s2)CN(Cc2ccccc2)CC3)cn1 | 49.5% | 59.1% | 66.9% | 92.3% | 92.9% | 74.1% | 79.3% | 74.5% | 87% | 94.3% |
| O=C(CCN1CCOCC1)Nc1cccc(-n2cc(-c3ccncc3)c(-c3ccc(Cl)c(O)c3)n2)c1 | 28.5% | -7.51% (active) | -1.7% (active) | 48.8% | 27.7% | 11.4% | 20.3% | 43.1% | 23.1% | 49.6% |
| CS(=O)(=O)Nc1cc(-c2ccc3ncnc(Nc4ccc(F)c(Cl)c4)c3c2)cnc1Cl | 8.37% (active) | 9.63% (active) | -15.9% (active) | 20.1% | 3.05% (active) | -7.94% (active) | -93.5% (active) | -8.21% (active) | -23.8% (active) | 14.8% |
| CC(=O)OC[C@]12CCC(C)(C)C=C1[C@H]1CC[C@@H]3[C@@]4(C)CCCNC(C)(C)[C@@H]4CC[C@@]3(C)[C@]1(C)CC2 | 89.6% | 31.6% | 71.8% | 53.4% | 35.3% | 37% | 9.31% (active) | 34.4% | 72.5% | 59.1% |
| Cc1c(C(=O)OCCCCOC(=O)c2c(C)n(C)c3scc[n+]23)[n+]2ccsc2n1C | 106% | 107% | 80.5% | 101% | 103% | 92.3% | 142% | 95.7% | 102% | 104% |
| CCCCC1COc2cccc3c2N1C=C/C3=C\C(=O)N(C)c1cccc(Cl)c1 (stereo not given) | 99.4% | 109% | 93% | 91.5% | 101% | 89.6% | 102% | 85.9% | 99% | 104% |
